The values below come from PubChem BioAssay (NCATS).

The target of test [1] is Cytochrome P450 2D6 (Homo sapiens) (UniProt P10635). The experiment in a line: Cytochrome P450 family 2 subfamily D member 6 (CYP2D6) small molecule antagonists: luciferase biochemical (cell-free) qHTS assay (AID 1645840; active = well fitted curve in the direction sought with a large enough effect in the repeat runs; an effect the other way counts as inactive or inconclusive; note: nearly all actives have a fitted effect of over 55% in size; note: potency is the fitted concentration of half-maximal effect). In short, it runs like this:
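P450-Glo CYP2D6 system: proluciferin substrate converted by enzyme to luciferin, read by luminescence proportional to activity. Enzyme-substrate mix with compound 10 min at room temperature, then NADPH regeneration 1 h before detection reagent.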

Test [2] can be described thus: Primary qHTS for inhibitors of nuclear receptor binding SET domain protein 2 (NSD2) in an isogenic RCH-ACV NSD2 p.E1099K mutant (9B) (AID 1645876). Note: nearly all actives have a fitted effect of over 70% in size. Note: potency is the fitted concentration of half-maximal effect. For orientation: Quantitative high-throughput screening tests each substance at several concentrations.
The nature of test [3]: Primary qHTS for inhibitors of nuclear receptor binding SET domain protein 2 (NSD2) in an RCH-ACV wild type WT cells (2C) (AID 1645877). Note: nearly all actives have a fitted effect of over 70% in size. Note: potency is the fitted concentration of half-maximal effect.
The target of test [4] is N-terminal Xaa-Pro-Lys N-methyltransferase 1 (Homo sapiens) (UniProt Q9BV86). The experiment in a line: Confirmatory qHTS for Inhibitors of N-terminal methyltransferase 1 (NTMT1): MTaseGlo Assay (AID 1645874). Note: nearly all actives have a fitted effect of over 65% in size. Note: potency is the fitted concentration of half-maximal effect. In short, it runs like this: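 Enzyme mix (125 nM NTMT1, 100 uM SAM) + compound, 15 min RT; + 1 uM SPKRIA, 30 min RT, dark; MTase-Glo reagent 30 min, detection solution 30 min; luminescence. % inhibition vs no-enzyme/DMSO controls, 4-parameter Hill fit.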
Chain of N-terminal Xaa-Pro-Lys N-methyltransferase 1 (Homo sapiens) (Q9BV86 whole entry, looked up): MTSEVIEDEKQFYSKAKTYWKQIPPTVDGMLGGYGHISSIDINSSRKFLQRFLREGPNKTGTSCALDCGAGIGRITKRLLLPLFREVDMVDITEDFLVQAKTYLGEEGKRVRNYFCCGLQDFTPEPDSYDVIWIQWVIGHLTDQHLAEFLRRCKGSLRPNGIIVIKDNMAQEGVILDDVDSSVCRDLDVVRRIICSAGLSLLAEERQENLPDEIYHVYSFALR

Test [5] deals with Cytochrome P450 2C9 (Homo sapiens) (UniProt P11712). Description: Cytochrome P450 family 2 subfamily C member 9 (CYP2C9) small molecule antagonists: luciferase biochemical (cell-free) qHTS assay (AID 1645842; active = well fitted curve in the direction sought with a large enough effect in the repeat runs; an effect the other way counts as inactive or inconclusive; note: nearly all actives have a fitted effect of over 55% in size; note: potency is the fitted concentration of half-maximal effect). In short, it runs like this: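 P450-Glo CYP2C9 system: proluciferin substrate with enzyme in mix containing 0.4% BSA, 10 min at room temperature, then NADPH regeneration solution added and incubated 1 h at 37C. Detection reagent stopped reaction; luminescence read after 20 min as RLU.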
Chain of Cytochrome P450 2C9 (Homo sapiens) (P11712 whole entry, looked up): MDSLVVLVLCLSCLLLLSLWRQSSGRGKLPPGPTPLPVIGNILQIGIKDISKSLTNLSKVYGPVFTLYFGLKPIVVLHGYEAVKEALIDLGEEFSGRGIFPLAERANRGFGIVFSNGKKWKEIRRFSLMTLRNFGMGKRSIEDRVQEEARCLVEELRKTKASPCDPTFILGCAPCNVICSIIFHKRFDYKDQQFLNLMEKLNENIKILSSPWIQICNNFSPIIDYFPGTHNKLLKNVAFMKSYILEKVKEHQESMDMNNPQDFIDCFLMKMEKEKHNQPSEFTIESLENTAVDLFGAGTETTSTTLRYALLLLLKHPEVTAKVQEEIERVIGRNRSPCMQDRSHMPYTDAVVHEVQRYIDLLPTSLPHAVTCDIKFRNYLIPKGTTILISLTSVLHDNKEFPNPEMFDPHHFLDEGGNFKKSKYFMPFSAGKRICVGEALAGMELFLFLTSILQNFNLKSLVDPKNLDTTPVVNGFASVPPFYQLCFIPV

Test [6] concerns the target Catechol O-methyltransferase (Homo sapiens) (UniProt P21964). Description: Confirmatory Screen for Target Class Profiling of Small Molecule Inhibitors of Methyltransferases (AID 1745852). Conditions: MTase-Glo luminescence, SAH detection, recombinant enzyme; measured here: COMT max response; stronger effect = lower value.

Several values for one entry are separate records, joined by “and”; a condition that tells them apart may be missing. Equal values may be shown once. Records with an inconclusive call do not appear. Activity calls are given as the source filed them. Unless noted, calls come from the whole dose curve; as a rule, active = well fitted curve in the direction sought with a large enough effect; inconclusive = small, poorly fitted or top-dose-only effect, or another doubt; inactive = no such curve, though single readings can be large; an effect the other way counts as inactive or inconclusive.

Chain of Cytochrome P450 2D6 (Homo sapiens) (P10635 whole entry, looked up): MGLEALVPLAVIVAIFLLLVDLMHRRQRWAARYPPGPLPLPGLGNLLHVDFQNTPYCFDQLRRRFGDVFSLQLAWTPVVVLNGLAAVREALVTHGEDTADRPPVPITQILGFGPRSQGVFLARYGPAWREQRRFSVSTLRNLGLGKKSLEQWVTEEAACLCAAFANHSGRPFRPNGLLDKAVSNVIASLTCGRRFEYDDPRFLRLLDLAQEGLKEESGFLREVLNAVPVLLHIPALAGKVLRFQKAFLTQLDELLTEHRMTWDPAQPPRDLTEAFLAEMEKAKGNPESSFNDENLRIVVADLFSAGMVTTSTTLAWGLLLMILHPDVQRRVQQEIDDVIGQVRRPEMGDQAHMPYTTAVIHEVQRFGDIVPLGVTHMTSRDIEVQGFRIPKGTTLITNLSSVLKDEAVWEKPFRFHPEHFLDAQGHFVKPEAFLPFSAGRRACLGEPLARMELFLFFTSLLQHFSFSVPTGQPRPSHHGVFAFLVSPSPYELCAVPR
Chain of Catechol O-methyltransferase (Homo sapiens) (P21964 whole entry, looked up): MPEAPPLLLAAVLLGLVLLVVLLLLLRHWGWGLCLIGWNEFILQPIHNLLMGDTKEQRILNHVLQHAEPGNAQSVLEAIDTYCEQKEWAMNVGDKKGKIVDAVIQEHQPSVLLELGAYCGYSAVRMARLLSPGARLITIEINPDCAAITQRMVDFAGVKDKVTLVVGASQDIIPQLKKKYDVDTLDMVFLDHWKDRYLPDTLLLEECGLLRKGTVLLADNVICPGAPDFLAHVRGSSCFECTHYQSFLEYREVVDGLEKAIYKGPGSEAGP

Turning to `O=C(O)c1cc(-c2c(-c3ccccc3)nn3ccccc23)n[nH]c1=O`, the Potency entry in test [1], in test [2] and in test [3] was “inactive” in each case.
Consider `CC1(C)CCC(C)(C)c2cc(C3(c4ccc(C(=O)O)cc4)OCCO3)ccc21`, for which the Potency result in test [1], in test [2] and in test [3] was “inactive” throughout.
In the case of `Cc1ccc(NC(=O)C(=O)NC2CC(C)(C)NC(C)(C)C2)cc1`, the Potency entry in test [1], in test [2] and in test [3] was “inactive” in each case.
As to `CCOCCn1nc(CC)c2nc(N3CCC(C(=O)O)CC3)nc(Nc3cc(C)ccn3)c21`, the Potency entry in test [1], in test [2] and in test [3] was “inactive” each time.
As for `O=C(Nc1ccc(S(=O)(=O)C(F)(F)F)cc1)C1=CCN(c2ncccc2C(F)(F)F)CC1`, the Potency is 7.56 µM (active) in test [1], 7.28 µM (active) in test [2] and 10.3 µM (active) in test [3]. In addition, the Potency entry in test [4] was “inactive”.
On to `O=S(=O)(NCC1CC1)c1ccc(Nc2nccc(N3CCCc4cc(O)ccc43)n2)cc1`, for which the Potency in test [1] was 8.49 µM (active); in test [2] it was 1.15 µM (active); in test [3], 1.15 µM (active).
On to `CNS(=O)(=O)CC1CCC(N(C)c2ncnc3[nH]ccc23)CC1` (centres undefined), for which the Potency result in test [1] and in test [5] was “inactive” throughout. Moreover, the activity in test [6] is -6.68%.
For `N#CC(c1ccnc(OCc2ccc(CN3CCOCC3)cc2)n1)c1nc2ccccc2s1` (centres undefined), the Potency result in test [1] and in test [2] was “inactive” in each case.
Consider `Cn1nnc(-c2ccc(-c3ccc(N4C[C@H](CO)OC4=O)cc3F)cn2)n1`, for which the Potency entry in test [1], in test [2] and in test [3] was “inactive” throughout.
As for `COc1cc(O)c([C@@H](CC(=O)N2CC(C)CC(C)C2)c2ccc3c(c2)OCO3)c(OC)c1` (some centres undefined), the Potency in test [1] is 19 µM (active); in test [5], 1.34 µM (active). For the same molecule, the Potency entry in test [3] was “inactive”.
With `CCOCc1cc(OC)c(-c2ccc(C[C@H](NC(=O)c3c(F)cccc3F)C(=O)O)cc2)c(OC)c1`, the Potency result in test [1], in test [2] and in test [3] was “inactive” throughout.
For `COc1cccc(Nc2ncnn3ccc(CN4CC[C@@H](N)[C@H](O)C4)c23)c1`, the Potency is 9.52 µM (active) in test [1], 4.68 µM (active) in test [2] and 4.68 µM (active) in test [3].
As for `N#Cc1cc(F)cc(-c2nc(-c3ccccn3)no2)c1`, the Potency in test [1] is 10.7 µM (active). For the same molecule, the Potency result in test [2] and in test [3] was “inactive” in each case.
Consider `Nc1nccn2c(C3CCC(C(=O)O)CC3)nc(-c3cc4cccc(Cl)c4[nH]3)c12` (centres undefined), for which the Potency entry in test [1] was “inactive”. For the same molecule, the Potency is 1.29 µM (active) and 3.72 µM (active) in test [2]; 1.15 µM (active) and 4.17 µM (active) in test [3].
For the molecule `COc1cc2ncnc(Nc3cccc(O)c3)c2cc1OC`, the Potency result in test [1] is “inactive”. Further, the Potency was 2.9 µM (active) in test [2] and 3.25 µM (active) in test [3].
In the case of `CCN(Cc1cccnc1)C(=O)CN(c1ccc(OC)nc1)S(=O)(=O)c1ccccc1C`, the Potency entry in test [1], in test [2] and in test [3] was “inactive” each time.
Turning to `N#Cc1cnc2cnc(NCc3cccnc3)cc2c1Nc1ccc(F)c(Cl)c1`, the Potency in test [1] is 0.756 µM (active); in test [5], 1.2 µM (active). The activity in test [6] is -10.6%.
For `Cc1cc(C(=O)N2Cc3cnn(C)c3Nc3ccccc32)ccc1CNC(=O)N1CCC[C@H]1C(=S)N1CCCN(C)CC1`, the Potency result in test [1], in test [2] and in test [3] was “inactive” throughout.
As for `C=C(F)c1sc(CNCCCNc2cc(=O)c3ccccc3[nH]2)c(C)c1Br`, the Potency in test [1] is 1.07 µM (active); in test [5], 2.13 µM (active). Also, in test [6], the activity is -1.13%.
As to `COc1cc2c(NC3CCN(CC4CCCCC4)CC3)nc(N3CCCN(C(C)C)CC3)nc2cc1OCCCN1CCCCC1`, the Potency is 12 µM (active) in test [1]; 34.5 µM (active) in test [4]; 2.58 µM (active) and 5.25 µM (active) in test [2]; 2.3 µM (active) and 3.32 µM (active) in test [3]. The activity in test [6] was -7.99%.
With `Cc1nc2sc(C(=O)NCc3ccncc3)c(N)c2c(C)c1Cl`, the Potency in test [1] was 2.39 µM (active). For the same molecule, the Potency entry in test [2] and in test [3] was “inactive” in each case.
Regarding `CC(C)c1cccc2c(-c3ccccc3)cc(-c3ccc(-c4ccc(C(=O)O)cc4)[nH]3)nc12`, the Potency result in test [1] was “inactive”. In addition, the Potency in test [5] was 7.56 µM (active). Moreover, the activity in test [6] is -3.32%.
`O=C(Nc1ccccc1)N1CCN(Cc2ccc3ccccc3n2)CC1`: the Potency result in test [1], in test [2] and in test [3] was “inactive” each time.
As to `O=C(Nc1ccc(-c2ccncc2)cc1)N[C@H](CO)c1ccccc1`, the Potency in test [1] was 10.7 µM (active); in test [5] it was 10.7 µM (active); in test [3], 23 µM (active).
On to `c1cc(OCCCN2CCCCC2)ccc1CN1CCCCC1`, for which the Potency result in test [1] and in test [5] was “inactive” in each case. Also, in test [6], the activity was -4.16%.
For `CCCC(=O)C1CCN(c2ncnc3c2CN(C(=O)c2ccc(-c4ccccc4)cc2)CC3)CC1`, the results for the Potency in test [1], in test [5] and in test [3] were 21.3 µM (active), 3.01 µM (active) and 20.5 µM (active), respectively.
Regarding `O=C(Nc1ccc(S(=O)(=O)Nc2ccccc2Cl)c(Cl)c1)c1ccccn1`, the Potency entry in test [1], in test [2] and in test [3] was “inactive” in each case.
As to `C[C@@H]1COCCN1c1cc(C2(S(C)(=O)=O)CC2)nc(-c2cccc3[nH]ccc23)n1`, in test [1], the Potency result was “inactive”. Further, the values for the Potency in test [2] and in test [3] were 0.515 µM (active) and 0.459 µM (active), respectively.
With `O=C(COc1cccc2c(=O)[nH]ccc12)c1ccccc1`, the Potency result in test [1] and in test [2] was “inactive” throughout.
Consider `Cc1ccccc1NC(=O)Nc1ccc(CC(=O)N(C)[C@@H](CC(C)C)C(=O)NCC[C@H](NC(=O)[C@@H]2CCCN2S(=O)(=O)c2cc(Cl)cc(Cl)c2)C(=O)O)cc1`, for which the Potency result in test [1], in test [2] and in test [3] was “inactive” throughout.
Regarding `CN(C)CC1CCOC1(c1ccccc1)c1ccccc1` (centres undefined), in test [1], the Potency is 2.24 µM (active). For the same molecule, the Potency entry in test [2] and in test [3] was “inactive” each time.
For `CCc1cccc(CC)c1NC(=O)c1nn(C)c2c1CCc1cnc(Nc3ccc(C(=O)NC4CCN(C)CC4)cc3OC(F)(F)F)nc1-2`, the Potency in test [1] is 9.28 µM (active); in test [3] it was 1.78 µM (active).
For the molecule `CS(=O)(=O)N1CCC(NC(=O)c2[nH]ncc2NC(=O)c2c(Cl)cccc2Cl)CC1`, the Potency result in test [1] was “inactive”. For the same molecule, the results for the Potency in test [2] and in test [3] were 0.525 µM (active) and 0.332 µM (active), respectively.
